Results: PubChem BioAssay AID977606 (Broad Institute, 2014)
Among all 1,500 compounds or so, about 430 (29%) were called active. No rule for the calls is given here. These entries were drawn from the full list. Results with a measured potency or affinity are listed apart.

Assay: insulin secretion activators without glucose, dose response, counter-screen for glucose-dependent insulin secretion activators, cell-based, INS-1E, Gaussia luciferase, luminescence, cherry-pick (AID 977606)
Details: INS-1E Gaussia luciferase insulin secretion, no glucose, 100% = twice neutral-control luminescence; series mostly up to 35 µM

Row | Compound | outcome
1 | COc1ccc(-c2nnc3sc(-c4ccco4)nn23)cc1OC | inactive
2 | COc1ccc(-c2nc(C(=O)O)cs2)cc1OC | inactive
3 | COc1ccc(-c2ccncc2)cc1OC | inactive
4 | Cc1ccc2nc(N3CCN(C(=O)CCCC(=O)O)CC3)nc(-c3ccccc3)c2c1 | inactive
5 | COc1ccc(-c2nnn(Cc3nc(N)nc(N4CCOCC4)n3)n2)cc1OC | inactive
6 | COc1ccc(-c2cc(-c3ccco3)[nH]c(=O)c2C#N)cc1OC | inactive
7 | CC(C)C(C(=O)NCc1ccco1)N(CC1CCCO1)C(=O)CNS(=O)(=O)c1ccc(F)cc1 (stereo not given) | inactive
8 | COc1cccc(-n2c(=O)n(Cc3ccccc3)c(=O)c3[nH]cnc32)c1C | inactive
9 | CCOc1nc(NC(=O)NS(=O)(=O)c2cccc(Cl)c2)nc(-c2ccccc2)n1 | inactive
10 | COc1ccccc1-n1cnc2sc(C)c(C)c2c1=O | inactive
11 | CCCCNC(=O)O[C@H]1C[C@@H]2CCN3C(=O)CCC[C@H]([C@H]1CC)[C@H]23 | inactive
12 | COc1ccc(CCNS(=O)(=O)c2cccc(C)c2)cc1OC | inactive
13 | O=C(c1ccccc1F)N1CCCC(N2CCN(Cc3ccc4c(c3)OCO4)CC2)C1 (stereo not given) | inactive
14 | CCN(CC)CCCN=C1N[C@@H](c2ccccc2)C(C(=O)OC)=C(C)N1CC | inactive
15 | CCNC(=O)C1(C)CCCN1Cc1cccc(C(F)(F)F)c1 (stereo not given) | inactive
16 | COc1ccc(S(=O)(=O)N(C)c2ccc(C(=O)N3CCCC3)cc2)cc1OC | inactive
17 | CCN(CC)C(=O)c1ccccc1NS(=O)(=O)c1ccc(C)cc1 | inactive
18 | CCN(CCC(=O)O)c1ccccc1 | inactive
19 | CCCCC(=O)N(C)c1c(CC)nc2c(OCc3ccc(C(F)(F)F)cc3)cccn12 | inactive
20 | C=C(C)n1c(=O)n(Cc2ccccc2C)c2ccccc21 | inactive
21 | CCOC(=O)N1CCN(S(=O)(=O)N2CCCC(C(=O)NCc3cc(OC)ccc3OC)C2)CC1 (stereo not given) | inactive
22 | COc1cc(C(F)(F)F)c(C(=O)NCc2cccc(Cl)c2)cn1 | inactive

Row | Compound | outcome
23 | CCCNC(=O)C1(C)CCN(C(=O)c2cccc(C(F)(F)F)c2)C1 (stereo not given) | inactive
24 | CCn1cc(S(=O)(=O)NCCc2ccc(OC)c(OC)c2)cn1 | inactive
25 | O=C(Nc1nnc(-c2ccc(Cl)cc2)o1)NC1CCCCC1 | inactive
26 | COc1cc2cnc(-c3ccsc3)cc2cc1OC | inactive
27 | CCOC(=O)C1CCCN(C(=O)c2cccnc2Oc2ccccc2)CC1 (stereo not given) | inactive
28 | CCOC(=O)c1ccc(S(=O)(=O)N2CCC(C(=O)Nc3nnc(C)o3)CC2)cc1 | inactive
29 | CCc1cccc(NC(=O)C2CCCN2S(=O)(=O)c2ccc3c(c2)n(C)c(=O)c(=O)n3C)c1 (stereo not given) | inactive
30 | Cc1cccc(C)c1OCCCn1ccnc1 | inactive
31 | CCSc1ncnc2sc3c(c12)CCC3 | inactive
32 | O=C1c2cccnc2C(Nc2cccc(F)c2)N1Cc1ccco1 (stereo not given) | inactive
33 | C[C@@H]1CN([C@H](C)CO)C(=O)CCCn2nncc2CO[C@H]1CN(C)C(=O)Nc1ccnc(N2CCOCC2)c1 | inactive
34 | Cc1ccc(-c2nc(C#N)c(NCC3CCCO3)o2)cc1 (stereo not given) | inactive
35 | CCOc1ccc(Nc2oc(-c3cccc(Cl)c3)nc2C#N)cc1 | inactive
36 | CN1CCN(C(=O)c2cccc(-c3cnc4cnc(-c5ccccc5Oc5ccccc5)cn34)c2)CC1 | inactive
37 | N#Cc1ccc(-c2ccc3c(c2)[C@@H]2[C@@H](CCN2C(=O)C2CCCC2)[C@@H](CO)N3)cc1 | inactive
38 | COc1ccccc1C(=O)N/N=C(\C)CC(=O)Nc1ccc2c(c1)OCCO2 | inactive
39 | COc1ccc(-n2c(=S)[nH]c3cc(C(=O)Nc4ccc(OC)c(OC)c4)ccc3c2=O)cc1 | inactive
40 | C=CCc1ccccc1Oc1cc(OC)nc(N)n1 | inactive
41 | COc1ccccc1CNC(=O)CCNS(=O)(=O)c1ccc2[nH]c(=O)oc2c1 | inactive
42 | COc1ccc(-c2ccc(SCc3ccccn3)nn2)cc1OC | inactive
43 | CC(C)NC(=O)C1(C)CCN1Cc1cccc(C#N)c1 (stereo not given) | inactive
44 | CC1(C(=O)NCc2ccccc2)CN(S(C)(=O)=O)CC(=O)N1C1CC1 (stereo not given) | inactive

Row | Compound | outcome
45 | Cc1ccccc1CN(C)Cc1cc(=O)oc2c(C)c(C)ccc12 | inactive
46 | C[C@H]1CN=C(N(C)C)N1CC1CCCC1 | inactive
47 | COc1ccccc1NS(=O)(=O)c1cccc(C(=O)N/N=C/c2c(C)nn(-c3ccccc3)c2N2CCCC2)c1 | inactive
48 | Cc1nn(-c2ccccc2)c(N2CCCC2)c1/C=N/O | inactive
49 | COc1ccc(S(=O)(=O)Nc2cccc(-c3ccc4nncn4n3)c2)cc1F | inactive
50 | CNC(=O)c1[nH]nc2c1CCc1cc(OC)ccc1-2 | inactive
51 | COc1ccc2c(c1)CCc1cc(C(=O)O)sc1-2 | inactive
52 | CCOc1ccc(C(C)=O)cc1COC(=O)CN1C(=O)NC2(CCCC2)C1=O | inactive
53 | COc1ccc2c(c1)[C@@]1(OCCC=C[C@H]1C)C(=O)N2CC1CC1 | inactive
54 | NC(=O)C1CCN(c2nc(-c3ccccc3)nc3ccccc23)CC1 | inactive
55 | CN(Cc1ccccc1)c1ncnc2[nH]ncc12 | inactive
56 | O=C(Nc1ccc(F)cc1)c1cccnc1Oc1ccccc1 | inactive
57 | c1ccc(-c2ccccc2OCCN2CCCCC2)cc1 | inactive
58 | N#Cc1sc2nc3c(c(-c4cccnc4)c2c1N)CCC3 | inactive
59 | Cc1cccc(C)c1NC(=O)C1c2ccccc2OCC(=O)N1CCCN1CCOCC1 (stereo not given) | inactive
60 | Cc1ccc(CS(=O)Cc2ccc(C(=O)NCc3ccccc3)o2)cc1 (stereo not given) | inactive
61 | Cc1ccc(C(=O)n2nc(-c3cccnc3)nc2N)cc1 | inactive
62 | CC(=O)NCCc1nc2ccccc2n1CCOc1cccc(C)c1 | inactive
63 | COc1ccc(OCC(=O)NNC(=O)Cn2c(=O)cnc3ccccc32)cc1 | inactive
64 | CCCCCCn1c(-c2cccs2)n[nH]c1=S | inactive
65 | CCN1CCN(CC(=O)Nc2ccc(C(C)=O)cc2)CC1 | inactive
66 | COc1ccc(OC)c(-c2nnc3n2N=C(c2ccc(OC)c(OC)c2)CS3)c1 | inactive

Row | Compound | outcome
67 | CC[C@@H]1CC2=C(C(=O)OC(C)(C)O2)[C@H](c2ccc(F)cc2)O1 | inactive
68 | CCOC(=O)c1sc2nc(-c3ccccc3)ccc2c1N | inactive
69 | C#Cc1cccc(-n2nnc(C(=O)OC)c2-c2ccccc2)c1 | inactive
70 | Cc1cc(-c2ccccc2)n2nc(N)nc2n1 | inactive
71 | CNC(=O)C1CC(=O)N(c2ccc(OCC(=O)Nc3ccccc3)cc2)C1 (stereo not given) | inactive
72 | CCCc1cc(=O)oc2cc(OCC(=O)NC3CCN(Cc4ccccc4)CC3)ccc12 | inactive
73 | Cc1ccc2c(c1)c(-c1ccccc1)nc1nncn12 | inactive
74 | CCC(CC)NC(=O)c1ccccc1Oc1ccccc1 | inactive
75 | COc1ccc(C2=Nn3c(nnc3-c3ccncc3)SC2)cc1OC | inactive
76 | C/C(Cl)=C\Cn1c(N2CCCC2)nc2c1c(=O)n(C)c(=O)n2C | inactive
77 | CCOc1cc(/C=C(\CC(=O)O)c2nc3ccccc3s2)ccc1OC | inactive
78 | C=CCN1C(=O)CSc2ccc(C(=O)OCC)cc21 | inactive
79 | CC(NC(=O)C1CCCN1S(=O)(=O)c1ccc2c(c1)n(C)c(=O)c(=O)n2C)c1ccccc1 (stereo not given) | inactive
80 | N#CCCN(Cc1ccccc1)C(=O)c1cccs1 | inactive
81 | CNc1nc(Cl)nc2c1ncn2-c1ccccc1 | inactive
82 | COc1ccc(CCN2CC(=O)NC(=O)C2)cc1OC | inactive
83 | CCOC(=O)Cn1c(=O)n(Cc2ccccc2)c(=O)c2cccnc21 | inactive
84 | COc1ccc(S(=O)(=O)Nc2ccc3c(c2)OCO3)cc1OC | inactive
85 | C[C@@H]1O[C@H](C2CCCC2)CC2=C1C(=O)OC(C)(C)O2 | inactive
86 | COc1ccc(S(=O)(=O)N2CCOCC2)cc1NC(=O)COc1ccccc1 | inactive
87 | CCOc1ccc(C(=O)OCC(=O)Nc2cc(C)on2)cc1OCC | inactive
88 | COc1cc(C(C(=O)NC2CCCC2)N(Cc2ccco2)C(=O)c2snc(C(N)=O)c2N)cc(OC)c1OC (stereo not given) | inactive

Row | Compound | outcome
89 | N#CN=CN1CC=C(c2ccc(Cl)cc2)CC1 | inactive
90 | CCOC(=O)c1cc(CC)sc1NC(=O)COC(=O)c1cnccn1 | inactive
91 | CC(=O)Nc1sc(C)c(C)c1C(=O)OCC(=O)Nc1cc(S(C)(=O)=O)ccc1Cl | inactive
92 | COc1ccc(CCNCc2cc3ccc(C)cc3[nH]c2=O)cc1OC | inactive
93 | COc1cc(OC)c(OC)cc1CCC(C)NC(=O)Cc1ccccc1 (stereo not given) | inactive
94 | COc1cc2c(cc1OC)-c1cc(Nc3ccc(N(C)C)cc3)nc(=O)n1CC2 | inactive
95 | COc1ccc(N2CC(NS(=O)(=O)c3cccs3)CC2=O)cc1OC (stereo not given) | inactive
96 | CCOC(=O)Cn1nc(-c2ccccc2)c(-c2ccccc2)nc1=O | inactive
97 | O=C(O)c1ccc(-c2nc(-c3ccccc3)c(-c3cccs3)[nH]2)cc1 | inactive
98 | O=C(Cc1c[nH]c2ccccc12)N[C@@H](Cc1c[nH]c2ccccc12)C(=O)O | inactive
99 | Cc1ccc(S(=O)(=O)N(C)c2nc3ccccc3n3c(C(C)C)nnc23)cc1 | inactive
100 | C=CCc1cccc(/C=N/NC(=O)CCC(=O)Nc2ccc(C)cc2)c1O | inactive
101 | O=C(N/N=C/c1cc(Cl)ccc1O)c1ccc(Br)cc1 | inactive
102 | COc1ccc(-c2nnc(-c3cccs3)o2)cc1OC | inactive
103 | CC(=O)c1cccc(N(CC(=O)NC2CCCCC2)C(=O)Cn2nnc(-c3ccccc3)n2)c1 | inactive
104 | CCCCOc1ccc(-c2nnn(CC(=O)c3c[nH]c4ccccc34)n2)cc1 | inactive
105 | Cc1ccc2c(c1)C=CC(C#N)N2C(=O)c1ccccc1 (stereo not given) | inactive
106 | CC(=O)N1CCN(c2nc(-c3cccs3)nc3ccccc23)CC1 | inactive
107 | CN[C@H]1C[C@@H](c2ccccc2)N(C(C)=O)C[C@H]1CO | inactive
108 | CCOC(=O)N1CCN(S(=O)(=O)c2ccc3c4c(cccc24)C(=O)N3)CC1 | inactive
109 | CS(=O)(=O)c1nc(S(=O)(=O)c2ccc(Cl)cc2)c(N2CCCCCC2)s1 | inactive
110 | C=CCn1cc(Cl)cc(C(=O)Nc2ccccc2)c1=O | inactive
